This is part of a sample that, as a whole, favours compounds with a hit. Of some 83,000 tested, about 20% had one in any assay.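 Single-dose data. Exposure time 48 hours. Values below 10 considered active.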 Values without a mark were called inactive. The source made the active and inactive calls.

Some test systems named below: RPMI-8226 leukemia; OVCAR-8 ovarian; OVCAR-5 ovarian; OVCAR-4 ovarian; SK-OV-3 ovarian; IGROV1 ovarian; OVCAR-3 ovarian; HS 578T breast; NCI/ADR-RES ovarian; BT-549 breast; MDA-MB-435 melanoma; SW-620 colon; MCF7 breast; HCT-116 colon; HCC-2998 colon; KM12 colon; T-47D breast.
Assay in all cases: NCI-60 one-dose screen, 48 h (100 = growth as untreated, 0 = no growth, -100 = all killed)
Common to all, as to settings: 10 µM unless noted

With `O=C(NCCCl)Nc1nccnc1OCc1ccc(F)cc1`, the growth in the assay on RPMI-8226 leukemia was 96.4%; in the assay on OVCAR-8 ovarian, 101%; in the assay on OVCAR-5 ovarian it was 96.6%; in the assay on OVCAR-4 ovarian, 104%; in the assay on SK-OV-3 ovarian, 93.1%; in the assay with IGROV1 ovarian, 107%. Moreover, the growth is 117% in the assay on OVCAR-3 ovarian; 115% in the assay on HS 578T breast; 104% in the assay on NCI/ADR-RES ovarian; 88.8% in the assay with BT-549 breast; 107% in the assay on MDA-MB-435 melanoma; 103% with SW-620 colon. Also, the growth is 85.1% in the assay on MCF7 breast, 104% with HCT-116 colon, 113% in the assay on HCC-2998 colon and 107% in the assay with KM12 colon.

Consider `CCCCCCCCCCCCCCCCCC(=O)Nc1ccc(O)cc1`, for which the growth in the assay with RPMI-8226 leukemia is 77.8%; in the assay with OVCAR-8 ovarian it was 91.3%; in the assay on OVCAR-5 ovarian, 117%; with OVCAR-4 ovarian, 104%; in the assay on SK-OV-3 ovarian, 98.8%; with IGROV1 ovarian it was 105%. The growth in the assay on OVCAR-3 ovarian is 103%; in the assay with HS 578T breast it was 104%; in the assay on NCI/ADR-RES ovarian, 95.4%; in the assay on T-47D breast, 93.6%; in the assay on BT-549 breast, 62.8%; with MDA-MB-435 melanoma, 107%. Also, the growth in the assay on SW-620 colon was 98.6%; with MCF7 breast it was 98.9%; in the assay with HCT-116 colon, 106%; in the assay with HCC-2998 colon, 120%; in the assay with KM12 colon, 100%.

On to `COc1cc(CCNc2cnc3cc(N)cc(N)c3n2)cc(OC)c1`, for which the growth in the assay with RPMI-8226 leukemia is 86%; with OVCAR-8 ovarian, 98.6%; in the assay on OVCAR-5 ovarian it was 92.3%; in the assay on OVCAR-4 ovarian, 93.8%; in the assay on SK-OV-3 ovarian, 168%; in the assay on IGROV1 ovarian, 103%. The growth with OVCAR-3 ovarian is 92.6%; in the assay on HS 578T breast, 132%; in the assay on NCI/ADR-RES ovarian, 105%; with T-47D breast it was 140%; in the assay with MDA-MB-435 melanoma, 115%; with SW-620 colon it was 111%. Further, the growth with MCF7 breast is 96.9%; with HCT-116 colon it was 103%; in the assay on HCC-2998 colon, 139%; with KM12 colon, 106%.

Take `COc1cc(NC(=O)CSc2nc3ccc(Cl)cc3c(=O)n2-c2ccc(F)cc2)cc(OC)c1OC`: the growth with RPMI-8226 leukemia is 39.2%; in the assay with OVCAR-8 ovarian, 88.8%; with OVCAR-5 ovarian, 88.7%; in the assay on OVCAR-4 ovarian, 77.2%; with SK-OV-3 ovarian, 87.6%; with IGROV1 ovarian, 86.6%. For the same molecule, the growth was 80.6% with OVCAR-3 ovarian; 75% with HS 578T breast; 81% with NCI/ADR-RES ovarian; 72.6% with T-47D breast; 95.9% with BT-549 breast; 90.8% with MDA-MB-435 melanoma. The growth in the assay with SW-620 colon is 95.4%; in the assay on MCF7 breast, 87.5%; with HCT-116 colon, 79.4%; with HCC-2998 colon it was 105%; in the assay on KM12 colon, 85.2%.

As to `OCCN1CCCN(CCCN2c3ccccc3Sc3ccc(C(F)(F)F)cc32)CC1`, the growth is 42.2% in the assay with RPMI-8226 leukemia; 91% in the assay on OVCAR-8 ovarian; 83.9% in the assay with OVCAR-5 ovarian; 54.4% in the assay with OVCAR-4 ovarian; 77.3% with SK-OV-3 ovarian; 41.3% in the assay with IGROV1 ovarian. Moreover, the growth in the assay with OVCAR-3 ovarian is 78.7%; with HS 578T breast it was 29.1%; with NCI/ADR-RES ovarian, 73.5%; with T-47D breast it was 60.7%; in the assay on MDA-MB-435 melanoma it was -29.2% (active); in the assay with SW-620 colon, 67.7%. Besides, the growth with MCF7 breast is 39.2%; with HCT-116 colon, 29.2%; in the assay on HCC-2998 colon, -42.4% (active); with KM12 colon it was 54.7%.

Turning to `CCn1cc(C(=O)O)c(=O)c2cc(F)c(N3CCN(S(=O)(=O)c4ccc(Cl)cc4)CC3)cc21`, the growth in the assay on RPMI-8226 leukemia is 13.4%; in the assay with OVCAR-8 ovarian, 12.6%; in the assay on OVCAR-5 ovarian, 51.9%; in the assay with OVCAR-4 ovarian, 37.7%; in the assay on SK-OV-3 ovarian, 40.8%; in the assay with IGROV1 ovarian, 9.37% (active). Moreover, the growth in the assay on OVCAR-3 ovarian is 28.2%; in the assay on HS 578T breast it was 18.9%; in the assay with NCI/ADR-RES ovarian, 68.7%; with T-47D breast it was 41.1%; in the assay on BT-549 breast, 12.6%; with MDA-MB-435 melanoma, 25.1%. Also, the growth in the assay with SW-620 colon is 24%; with MCF7 breast, 14.3%; in the assay on HCT-116 colon, 4.8% (active); with HCC-2998 colon, 24.5%; with KM12 colon it was 4.3% (active).

Turning to `CCCCN(CCCC)c1ccc(C(=O)O)cc1`, the growth in the assay with RPMI-8226 leukemia is 102%; in the assay with OVCAR-8 ovarian, 105%; in the assay with OVCAR-5 ovarian, 108%; with OVCAR-4 ovarian, 101%; with SK-OV-3 ovarian, 98.5%; in the assay on IGROV1 ovarian, 99.3%. Also, the growth in the assay on OVCAR-3 ovarian is 106%; in the assay with HS 578T breast it was 109%; with NCI/ADR-RES ovarian, 106%; in the assay on T-47D breast, 94.7%; in the assay with MDA-MB-435 melanoma, 102%; in the assay on SW-620 colon it was 107%. In addition, the growth with MCF7 breast was 98.6%; in the assay on HCT-116 colon it was 97.3%; in the assay on HCC-2998 colon, 100%; with KM12 colon, 103%.

For `Nc1cc(N)c2nc(-c3ccccc3)c(NCCc3ccc(Cl)c(Cl)c3)nc2c1`, the growth in the assay on RPMI-8226 leukemia is -60.6% (active); in the assay with OVCAR-8 ovarian, -90.6% (active); with OVCAR-5 ovarian, -76.9% (active); in the assay with OVCAR-4 ovarian, -85.5% (active); in the assay on SK-OV-3 ovarian, -80.7% (active); with IGROV1 ovarian, -77.8% (active). The growth in the assay on OVCAR-3 ovarian is -91.2% (active); in the assay on HS 578T breast, -22.7% (active); in the assay with NCI/ADR-RES ovarian, -54.3% (active); in the assay on T-47D breast, -11.5% (active); with BT-549 breast it was -70.4% (active); in the assay with MDA-MB-435 melanoma it was -88.2% (active). The growth in the assay on SW-620 colon is -86.7% (active); in the assay with MCF7 breast, -2.91% (active); with HCT-116 colon, -90.8% (active); in the assay with HCC-2998 colon, -94.9% (active); in the assay with KM12 colon it was -83.4% (active).

Consider `Cc1ccc(C(=O)Nc2ccc(CN3CCN(C)CC3)c(C(F)(F)F)c2)cc1C#Cc1cnc(N)c2ccc(F)cc12`, for which the growth with RPMI-8226 leukemia was -59.4% (active); in the assay on OVCAR-8 ovarian, -70.9% (active); with OVCAR-5 ovarian, -90.2% (active); in the assay on OVCAR-4 ovarian, -60.8% (active); in the assay with SK-OV-3 ovarian, 1.66% (active); in the assay with IGROV1 ovarian it was -82.9% (active). The growth in the assay with OVCAR-3 ovarian was -83.3% (active); in the assay with HS 578T breast it was -30.2% (active); in the assay on NCI/ADR-RES ovarian, -52.4% (active); in the assay on BT-549 breast, -95.9% (active); in the assay on MDA-MB-435 melanoma it was -93.2% (active); in the assay on SW-620 colon, -83.6% (active). Besides, the growth in the assay with MCF7 breast was -79.7% (active); in the assay on HCT-116 colon it was -96.5% (active); in the assay with HCC-2998 colon, -78.5% (active); in the assay with KM12 colon, -76.9% (active).

With `COc1cc(OC)c(/C=C/c2ccc3ccccc3[n+]2C)c(OC)c1`, the growth with RPMI-8226 leukemia was -20.9% (active); in the assay on OVCAR-8 ovarian it was 9.25% (active); in the assay on OVCAR-5 ovarian, 22.3%; in the assay with OVCAR-4 ovarian it was 28.8%; in the assay with SK-OV-3 ovarian, 27.1%; in the assay on IGROV1 ovarian, 14.8%. Moreover, the growth with OVCAR-3 ovarian was 1.43% (active); in the assay with HS 578T breast, 34.4%; in the assay on NCI/ADR-RES ovarian, 97.4%; in the assay with T-47D breast, 9.72% (active); in the assay with BT-549 breast, -0.0814% (active); in the assay on MDA-MB-435 melanoma, -30.6% (active). The growth with MCF7 breast was 3.94% (active); with HCT-116 colon, 2.2% (active); in the assay on HCC-2998 colon it was 13.4%; in the assay with KM12 colon, -49.2% (active).

The values above are taken from PubChem BioAssay (NCI).
